Source: ChEMBL document CHEMBL3988442, “University of Dundee, Small-Polar-MMV Screening Library” (2021)
Screen size: about 85,000 compounds; about 440 (0.52%) showed an effect of 50% or more. The list comes from a sample in which strong results are over-represented; it also holds similar structures and randomly drawn compounds.

Assay: In vitro enzyme assay to detect hydrolysis of chlorophenol red-beta-D-[…] directly proportional to the number of Toxoplasma stably expressing beta-galactosidase
Assay type: functional, organism-based, Toxoplasma gondii
Design: scale not given: in the data most compounds retested in dose-response had high values

N#Cc1ccc(CN2CCCC2=O)cc1
Percent Effect (50 µM): 8.336%

CC(C)C(NC(=O)Cn1cnnn1)c1cccs1 (stereo not given)
Percent Effect (50 µM): 19.15%

Cc1cc(C(=O)Nc2ccc3c(c2)CC(=O)N3)c(C)o1
Percent Effect (50 µM): 62.73%

CC(CSc1n[nH]c(-c2ccccn2)n1)CS(C)(=O)=O (stereo not given)
Percent Effect (50 µM): 14.41%

Cc1[nH]ncc1C(=O)NCCCSCC(C)C
Percent Effect (50 µM): 11.62%

Cc1nn(CCO)c(NC(C)c2nccs2)c1C (stereo not given)
Percent Effect (50 µM): -2.968%

Clc1ccccc1C1(c2ccnc(CC3CC3)n2)CCNCC1
Percent Effect (10 µM): 35.91%

O=C(NCCO)c1nnsc1-c1ccc(Cl)cc1
Percent Effect (50 µM): -1.39%

CCNc1ncc2c(n1)CN(c1ccc(Cl)cc1)C2=O
Percent Effect (10 µM): 65.79%

CCn1cc(CN(C)S(=O)(=O)c2ccc(C(C)C)cc2)cn1
Percent Effect (10 µM): 71.72%

CCS(=O)(=O)N1CCC2(CC1)CN(c1cccnc1)C(=O)CO2.O=C(O)C(F)(F)F
Percent Effect (10 µM): -35.87%

CC(=O)c1ccc(OCC(O)Cn2ccnc2)cc1 (stereo not given)
Percent Effect (50 µM): 57.01%

O=C(OCCOc1cccnc1)C1CC1
Percent Effect (50 µM): 43.8%

C1CC(COCCc2noc(C3CNC3)n2)CCO1
Percent Effect (50 µM): 31.48%

O=C(NCCSCc1ccco1)c1cccnc1O
Percent Effect (50 µM): -3.309%

CCCc1cc(=O)[nH]c(C(C)(N)CC)n1 (stereo not given)
Percent Effect (50 µM): 0.6774%

CCCn1c(N2CCCC2)nc2c(C)nn(C)c2c1=O
Percent Effect (10 µM): 74.14%

CCn1c(NCC2CCCO2)nc2c(C)nn(C)c2c1=O (stereo not given)
Percent Effect (10 µM): 22.67%

O=C(CSc1nnc(-c2ccccc2F)o1)NC1CC1
Percent Effect (50 µM): -13.11%

CNc1ncc2c(n1)CN(CCc1ccc(C)cc1)C2=O
Percent Effect (10 µM): -16.2%

CC(C)CC(NC(=O)c1ccc(Cl)cc1)C(N)=O (stereo not given)
Percent Effect (50 µM): 23.98%

CC(CNC(=O)Nc1cn[nH]c1)N(C)C (stereo not given)
Percent Effect (50 µM): -3.915%

Cc1noc(CN(C)Cc2cncn2C(C)C)n1
Percent Effect (50 µM): -12.13%

O=C(c1cnccn1)N1CCC(CN2CCOCC2)CC1
Percent Effect (10 µM): 17.94%

NC(=O)N1CCCCCC1C1CCNCC1 (stereo not given)
Percent Effect (50 µM): 99.53%

COCCN(CC(=O)N(C)C)c1ncccn1
Percent Effect (50 µM): 1.212%

COc1cc2cc(C(=O)NC(C)C(=O)O)n(C)c2c(OC)c1OC (stereo not given)
Percent Effect (10 µM): 17.43%

COC(=O)CNc1ccc2ccn(C)c(=O)c2c1
Percent Effect (50 µM): -16.28%

NC(=O)C[C@@H](N)c1ccc(Cl)cc1
Percent Effect (50 µM): 0.4297%

CCc1ccc(-c2cc(C(F)(F)F)nc(N3CCC(N)CC3)n2)cc1
Percent Effect (10 µM): 99.66%

CC(=O)N[C@H]1CCO[C@@H](c2cccc(NC(=O)c3ccc(=O)[nH]n3)c2)C1
Percent Effect (10 µM): 71.09%

CCC(N)c1cnn(CC)c1 (stereo not given)
Percent Effect (50 µM): -19.44%

N[C@@H]1CCCc2c(F)cc(F)cc21
Percent Effect (50 µM): 13.09%

COC(=O)C(C)SCc1noc(C2CC2)n1 (stereo not given)
Percent Effect (50 µM): 1.688%

CO[C@H]1[C@@H]2CC[C@H]1CN(c1nc(C)nc3sccc13)C2
Percent Effect (10 µM): 8.834%

COc1c(C(=O)N2CCNC(=O)C2)cnc2c1c(C)nn2C
Percent Effect (10 µM): 0.4571%

COc1ccc(C(C)N(C)Cc2c(C(C)C)[nH]c3ncccc23)cc1 (stereo not given)
Percent Effect (10 µM): -0.3537%

CCO[C@@H]1COCC[C@H]1NC(=O)c1cncn1C
Percent Effect (50 µM): 0.586%

Cc1nn(C)c(C)c1CN(C)C(=O)c1cc(NC(=O)C2CC2)n(C)n1
Percent Effect (10 µM): 51.38%

O=C(NCCCn1cccn1)N1CCSCC1
Percent Effect (50 µM): 12.95%

O=S(=O)(NC1CC1)C1CCN(CCc2ccccn2)C1 (stereo not given)
Percent Effect (50 µM): 5.549%

COc1ccc(CNCCn2cccn2)cc1OC
Percent Effect (50 µM): -8.387%

NCCC(=O)N1CCCC(CCc2ccc(F)cc2)C1 (stereo not given)
Percent Effect (50 µM): 62.64%

CCNC(=O)[C@@H]1C[C@H](N)CN1c1cc(C(F)(F)F)nc(N2CCCC2)n1
Percent Effect (10 µM): 3.581%

CCC(C)C(=O)NCCCn1nc(C)cc1C (stereo not given)
Percent Effect (10 µM): 6.68%

CNc1ncc2c(n1)CN(Cc1ccc(Cl)cc1)C2=O
Percent Effect (10 µM): -51.17%

CNC(C)(C)c1ccc2c(c1)OCO2
Percent Effect (50 µM): -13.39%

COc1cc(Br)c(CN)cc1OC
Percent Effect (50 µM): 44.43%

CC1Sc2ccc(C(=O)N(C)C)cc2NC1=O (stereo not given)
Percent Effect (50 µM): -6.489%

CC(C)c1nnsc1CNC(=O)CCc1csc(N)n1
Percent Effect (50 µM): -4.031%

CCc1ccc(C(=O)N2CCN(CCS(C)(=O)=O)CC2)o1
Percent Effect (10 µM): -13.13%

Cc1nccc(C(=O)NCC(C)(C)CN(C)C)n1
Percent Effect (50 µM): 2.804%

C[C@@H]1CNC[C@H]1c1nc(-c2ccncc2)no1
Percent Effect (50 µM): 1.432%

O=C(Nc1nc2c(s1)CN(C(=O)NCc1cccs1)CC2)C1CC1
Percent Effect (10 µM): 2.193%

CS(=O)(=O)N1CCOCC2(CCN(c3ccccn3)C2)C1.O=C(O)C(F)(F)F (stereo not given)
Percent Effect (10 µM): 93.48%

COC(=O)c1ccc(NCC(=O)N2CCCCC2)cc1
Percent Effect (50 µM): -5.615%

CCCc1nc(C)cc(NCCO)n1
Percent Effect (50 µM): 22.28%

COCCCNC(=O)Nc1cnn(C)c1
Percent Effect (50 µM): 3.712%

CCOC(=O)CNC(=O)NCCc1ccc(OC)cc1
Percent Effect (50 µM): -17.09%

N#Cc1ccc(CN2CCNC(=O)C2c2cccs2)cc1 (stereo not given)
Percent Effect (10 µM): 7.265%
